Bioassay records deposited in PubChem by National Center for Advancing Translational Sciences (NCATS).
GLS inhibitor: inhibitors of human glutaminase (GLS); O94925; GLS enzymatic activity, qHTS titration; Potency, µM (titrated, usually from 45.5 µM), most hits filed as inhibitors; hit rate 0.21% among 410,000
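Read-out is an Amplex red fluorescence increase coupled through glutamate oxidase and HRP, measured before and after 30 min room-temperature incubation. hKGA is in 45 mM KH2PO4 (pH 8.2) with 0.02% Tween-20; glutamine added as 1mM solution.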
Pol eta inh: inhibitors of human DNA polymerase eta. Q9Y253. recombinant Pol eta, fluorescent DNA replication assay. Potency, µM (series often up to 114 µM), usual class: inhibitors. hit rate 1.2% among 390,000. AID 588591
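Fluorescent replication assay: 50 nM final substrate added after a 15 min room-temperature compound preincubation with 10 nM enzyme. Signal taken at 0 min and again at 10 min.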
Pol beta inh: DNA polymerase beta (human) inhibition. AID 485314. Potency, µM (series often up to 114 µM), hits mostly inhibitors. hit rate 1.3% among 340,000. P06746. Pol beta primer extension/strand displacement, fluorescence kinetic
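Reaction started by 50 nM substrate onto compound-treated Pol beta (10 nM, 15 min preincubation, room temperature); plates read at 0 min and 10 min. Normalized concentration-effect data fitted by four-parameter Hill equation.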
Pol iota inh: blocks human DNA polymerase iota activity; Potency, µM (series often up to 115 µM), actives largely listed as inhibitors; Pol iota fluorescent replication assay, 10 min; hit rate 1% among 390,000; AID 588590; Q9UNA4
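Pol iota at 10 nM preincubated 15 min with compounds at room temperature; reaction started with fluorescent substrate, 50 nM final. Fluorescence read kinetically at 0 and 10 min; buffer-only wells as negative control.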
Pol kappa inh: DNA polymerase kappa (human) inhibition. AID 588579. Q9UBT6. Potency, µM (highest dose often 107 µM), hits mostly inhibitors. purified Pol kappa, fluorescent DNA synthesis assay, 10 min. hit rate 0.53% among 400,000
Target sequence (Q9UBT6 whole entry, looked up): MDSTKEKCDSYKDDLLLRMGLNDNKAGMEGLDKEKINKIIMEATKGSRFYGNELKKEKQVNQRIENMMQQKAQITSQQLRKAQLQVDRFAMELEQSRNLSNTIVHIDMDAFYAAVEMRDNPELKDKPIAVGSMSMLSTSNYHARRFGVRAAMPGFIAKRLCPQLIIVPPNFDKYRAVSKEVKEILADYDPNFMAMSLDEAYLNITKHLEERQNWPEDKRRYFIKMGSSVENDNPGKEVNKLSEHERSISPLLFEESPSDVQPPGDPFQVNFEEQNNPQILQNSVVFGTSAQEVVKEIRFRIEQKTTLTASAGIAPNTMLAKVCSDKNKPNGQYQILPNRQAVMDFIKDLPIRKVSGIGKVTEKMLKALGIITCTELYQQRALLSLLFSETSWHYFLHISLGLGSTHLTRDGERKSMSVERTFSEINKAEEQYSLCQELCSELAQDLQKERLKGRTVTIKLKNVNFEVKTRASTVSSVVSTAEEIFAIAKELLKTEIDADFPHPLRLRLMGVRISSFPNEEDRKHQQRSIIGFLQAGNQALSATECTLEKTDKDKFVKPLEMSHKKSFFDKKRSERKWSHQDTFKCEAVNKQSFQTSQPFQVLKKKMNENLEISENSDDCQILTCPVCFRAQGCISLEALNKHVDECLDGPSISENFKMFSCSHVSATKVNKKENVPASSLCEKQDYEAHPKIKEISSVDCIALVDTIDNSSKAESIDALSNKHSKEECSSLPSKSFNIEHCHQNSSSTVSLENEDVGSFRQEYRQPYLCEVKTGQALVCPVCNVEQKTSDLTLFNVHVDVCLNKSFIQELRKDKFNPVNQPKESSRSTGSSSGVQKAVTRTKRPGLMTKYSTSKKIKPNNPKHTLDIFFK
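First, compounds were pin-transferred onto 10 nM Pol kappa. After 15 min at room temperature, substrate was added to 50 nM final. Fluorescence was then measured kinetically at 0 and 10 min.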
GCN5L2 inh: inhibitors of human GCN5L2 histone acetyltransferase | Q92830 | GCN5L2 HAT assay, ThioGlo1 CoA-SH fluorescence | Potency, µM (titrated, usually from 58.9 µM), most hits filed as inhibitors | hit rate 0.21% among 390,000
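GCN5L2 (20nM final) in 50mM HEPES, 0.1mM EDTA pH 7.5, 0.01% Tween-20 was preincubated 15 min at room temperature with compound, then given ThioGlo1 (50uM), H3(1-25) peptide (75uM) and acetyl-CoA (70uM); CoA-thiol fluorescence (Ex340/Em540) was read at 0 and 20 min.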
Numbers stand for hits. Most compounds without a hit are left out; they make up all but 2.4% or so of the library. Calls come from the whole dose curve; as a rule, active = well fitted inhibition curve with a large enough effect; inconclusive = small, poorly fitted or top-dose-only effect, or another doubt; inactive = no such curve, though single readings can be large or run the other way.

`CCOC(=O)c1noc2nc(C)n(CC(=O)Nc3ccc(OC)c(Cl)c3)c(=O)c12` gave GLS inhibitor inactive, Pol eta inh inactive, Pol beta inh 20µM, Pol iota inh inactive, Pol kappa inh inactive and GCN5L2 inh inactive.
CC1(OC(=O)c2ccco2)C(=O)C=C2C=C(C3CC3)OC=C2C1=O (stereo unspecified) was read as GLS inhibitor inactive, Pol eta inh 44.7µM, Pol iota inh inconclusive and Pol kappa inh 79.4µM.
Screening COCCNC(=O)C1(C(F)(F)F)C/C(=C\CCO)CCCO1 (stereo unspecified) returned Pol iota inh inactive and Pol kappa inh inactive.
For COc1ccc2c(CC(=O)N3CCN(S(=O)(=O)c4ccc(F)cc4)CC3)coc2c1 the results were GLS inhibitor inactive, Pol eta inh 32µM, Pol iota inh inconclusive, Pol kappa inh inconclusive and GCN5L2 inh inactive.
For C=C(C)C(=O)Nc1cccc(C2=NOC3(C2)C[C@@H](C(N)=O)N(C(=O)[C@H]2CCC(=O)N2)C3)c1 (stereo partly specified) the results were GLS inhibitor inactive, Pol eta inh inactive, Pol beta inh 56.2µM, Pol iota inh inactive, Pol kappa inh inactive and GCN5L2 inh inactive.
`Cc1c(NC(=O)C2CC=CCC2C(=O)O)c(=O)n(-c2ccccc2)n1C` (stereo unspecified) gave GLS inhibitor inactive, Pol eta inh inconclusive, Pol beta inh 25µM, Pol iota inh inactive, Pol kappa inh inactive and GCN5L2 inh inactive.
Cc1ccc(CNC(=O)CCCN2C(=O)CCn3nc(-c4cn(C)c5ccccc45)cc32)cc1 was read as GLS inhibitor inactive, Pol eta inh inactive, Pol beta inh inactive, Pol iota inh inactive, Pol kappa inh inactive and GCN5L2 inh inactive.
`CC1=NN(c2ccccc2)C(=O)/C1=C\c1ccc(Oc2ccc([N+](=O)[O-])cc2[N+](=O)[O-])cc1` gave GLS inhibitor inactive, Pol eta inh 50.1µM, Pol beta inh inactive, Pol iota inh 1.78µM, Pol kappa inh inactive and GCN5L2 inh inactive.
CCc1ccc(OC(=O)c2sc3ncn(Cc4cccc(F)c4)c(=O)c3c2C)cc1 was read as GLS inhibitor inactive, Pol eta inh inactive, Pol beta inh inactive, Pol iota inh inactive, Pol kappa inh inactive and GCN5L2 inh inactive.
O=c1c(-c2ccccc2)nc2cnc(N3CCNCC3)nc2n1Cc1ccc(F)cc1 was read as Pol kappa inh inactive and GCN5L2 inh 18µM.
For CC1(OC(=O)CCc2ccccc2)C(=O)C=C2C=C(c3ccsc3)OC=C2C1=O (stereo unspecified) the results were Pol beta inh 44.7µM and GCN5L2 inh inactive.
`CSc1ccc(CCNC(=O)c2c(C)oc3ncn(C)c(=O)c23)cc1` gave GLS inhibitor inactive, Pol eta inh inactive, Pol beta inh inactive, Pol iota inh inactive, Pol kappa inh inactive and GCN5L2 inh inactive.
Screening CC(/C=N/NC(=O)c1cccc(F)c1)=C\c1ccccc1 returned GLS inhibitor inactive, Pol eta inh inactive, Pol beta inh 18µM, Pol iota inh inactive, Pol kappa inh inactive and GCN5L2 inh inactive.
For CC1=C(C(=O)O)N2C(=O)[C@@H](NC(=O)[C@H](N)c3ccc(O)cc3)[C@H]2SC1 the results were GLS inhibitor inactive, Pol eta inh inactive, Pol iota inh inactive and Pol kappa inh inactive.
